Experimental findings from PubChem BioAssay (NCATS) are described below.

In experiment [1] the target is Alpha-galactosidase (Coffea arabica) (UniProt Q42656). The experiment can be described thus: Counterscreen for Glucocerebrosidase Inhibitors: qHTS Assay for Coffee Bean alpha-Galactosidase at pH 4.5 (AID 957; active = well fitted curve in the direction sought with a large enough effect; an effect the other way counts as inactive or inconclusive;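 note: plate controls were enzyme alone for no effect and no enzyme for full effect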). The procedure, abridged:
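Fluorogenic qHTS at pH 4.5 (citrate buffer with Tween-20): 2 nM enzyme, 80 uM 4-MU-alpha-galactoside substrate, compound titrated 0.7 nM to 77 uM, 20 min room temperature. Glycine/NaOH stop; 4-MU read Ex 365/Em 440; Hill-equation AC50 against no-enzyme and enzyme controls.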
(In general: The purpose of a counterscreen is to sort out artefacts and off-target activity.)

For experiment [2] the target is unchanged. Nature of the experiment: Counterscreen for Glucocerebrosidase Inhibitors: qHTS Assay for Coffee Bean alpha-Galactosidase at pH 5.9 (AID 998; active = well fitted curve in the direction sought with a large enough effect; an effect the other way counts as inactive or inconclusive;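 note: plate controls were uninhibited enzyme for no effect and no-enzyme basal signal for full effect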). The method in brief: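 Enzyme 2 nM + cpd (0.7 nM–77 uM titration) + 4-MU-alpha-Gal 80 uM, pH 5.9 citrate/Tween-20, RT 20 min, NaOH/glycine stop pH 10, fluor 365/440. Normalized to no-enzyme and full-activity controls; Hill-fit AC50.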

Experiment [3] can be described thus: Inducers of the Endoplasmic Reticulum Stress Response (ERSR) in human glioma: Validation (AID 504836; active = well fitted curve in the direction sought with a large enough effect; an effect the other way counts as inactive or inconclusive; note: 0% is about no effect). The method in brief: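 Stably transfected U87-MG glioma cells carrying a GRP78-based luciferase sensor; 16 h compound incubation. Luminescence end-point read 10 min after Bright-Glo addition at room temperature.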
The nature of experiment [4]: qHTS for Inhibitors of the Functional Ribonucleoprotein Complex (vRNP) of Lassa (LASV) Arenavirus: Viability assay - alamar blue signal for LASV Primary Screen (AID 1347083; calls by dose curve; tested in HEK293 reporter line; note: nearly all actives have a fitted effect of over 80% in size; note: potency is the fitted concentration of half-maximal effect). On the technique in general: Quantitative high-throughput screening tests each substance at several concentrations.
Experiment [5] has as its target Nucleoprotein (Lymphocytic choriomeningitis virus (strain Armstrong)) (UniProt P09992). Nature of the experiment: qHTS for Inhibitors of the Functional Ribonucleoprotein Complex (vRNP) of Lymphocytic Choriomeningitis Arenaviruses (LCMV): LCMV Primary Screen - GLuc reporter signal (AID 1347086). For activity change, negative = inhibition: % is set by controls: 0 for no effect and ±100 for the full control effect. Note: nearly all actives have a fitted effect of over 70% in size. Note: potency is the fitted concentration of half-maximal effect.
Experiment [6] in a line: Cytotoxicity counterscreen for inhibitors of SARS-CoV-2 cell entry (AID 1645845). Note: nearly all actives have a fitted effect of over 50% in size. Note: potency is the fitted concentration of half-maximal effect. The method in brief: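 Counterscreen run in the same HEK293-ACE2 line as the pseudotyped-particle entry assay, without particles. Viability after 48 h at 37 C was read as ATP luminescence, scaled between cell-containing and cell-free wells.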
Experiment [7] can be described thus: Primary qHTS to identify inhibitors of SARS-CoV-2 cell entry (AID 1645846). Note: nearly all actives have a fitted effect of over 45% in size. Note: potency is the fitted concentration of half-maximal effect. The settings on record: activity change, negative = inhibition: at 57.1 µM (top of the series) unless noted. The method in brief:
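Luminescence readout (Bright-Glo luciferase) 48 h after pseudoparticle addition. HEK293-ACE2 cells, 1500/well; compound pre-incubation 1 h; Normalized to spike PP and bald PP.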

The target in experiment [8] is DNA polymerase eta (Homo sapiens) (UniProt Q9Y253). The experiment can be described thus: qHTS for Inhibitors of Polymerase Eta: Confirmatory Assay for Cherry-picked Compounds (AID 720502; active = well fitted curve in the direction sought with a large enough effect; an effect the other way counts as inactive or inconclusive; note: potency is the fitted concentration of half-maximal effect). The settings on record: Pol eta primer extension, TAMRA/BHQ fluorescence, 10 min. The method in brief: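 Human Pol eta (10 nM) was preincubated with compounds for 15 min at room temperature before adding 50 nM (final) DNA substrate: primer plus TAMRA reporter strand annealed to a BHQ-2-labeled template. Fluorescence (ex 525/em 598 nm) was read at 0 and 10 min.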

A short description of experiment [9]: qHTS for Inhibitors of the Functional Ribonucleoprotein Complex (vRNP) of Lymphocytic Choriomeningitis Arenaviruses (LCMV): Viability assay - alamar blue signal for LCMV Primary Screen (AID 1347085; calls by dose curve; tested in HEK293 reporter line; note: nearly all actives have a fitted effect of over 80% in size; note: potency is the fitted concentration of half-maximal effect).

Records with an inconclusive call do not appear. This is one part of the list. Calls of active or inactive are those of the source. Unless noted, calls come from the whole dose curve.

Nucleoprotein (Lymphocytic choriomeningitis virus (strain Armstrong)), sequence (P09992 whole entry, looked up): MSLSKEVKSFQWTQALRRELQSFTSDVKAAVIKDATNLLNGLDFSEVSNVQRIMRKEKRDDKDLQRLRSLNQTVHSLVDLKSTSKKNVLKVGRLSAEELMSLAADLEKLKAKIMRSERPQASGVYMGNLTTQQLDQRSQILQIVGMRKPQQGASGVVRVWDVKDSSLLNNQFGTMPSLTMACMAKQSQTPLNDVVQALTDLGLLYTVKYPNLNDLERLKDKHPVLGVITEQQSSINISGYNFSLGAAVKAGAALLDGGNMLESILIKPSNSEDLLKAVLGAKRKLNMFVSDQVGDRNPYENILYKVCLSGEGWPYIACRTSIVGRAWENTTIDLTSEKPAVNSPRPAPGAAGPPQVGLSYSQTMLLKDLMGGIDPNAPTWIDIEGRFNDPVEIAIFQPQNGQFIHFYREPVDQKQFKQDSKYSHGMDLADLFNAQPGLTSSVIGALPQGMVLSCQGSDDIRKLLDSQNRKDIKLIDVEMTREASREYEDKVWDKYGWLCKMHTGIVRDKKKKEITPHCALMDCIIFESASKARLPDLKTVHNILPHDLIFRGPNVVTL
Alpha-galactosidase (Coffea arabica), sequence (Q42656 whole entry, looked up): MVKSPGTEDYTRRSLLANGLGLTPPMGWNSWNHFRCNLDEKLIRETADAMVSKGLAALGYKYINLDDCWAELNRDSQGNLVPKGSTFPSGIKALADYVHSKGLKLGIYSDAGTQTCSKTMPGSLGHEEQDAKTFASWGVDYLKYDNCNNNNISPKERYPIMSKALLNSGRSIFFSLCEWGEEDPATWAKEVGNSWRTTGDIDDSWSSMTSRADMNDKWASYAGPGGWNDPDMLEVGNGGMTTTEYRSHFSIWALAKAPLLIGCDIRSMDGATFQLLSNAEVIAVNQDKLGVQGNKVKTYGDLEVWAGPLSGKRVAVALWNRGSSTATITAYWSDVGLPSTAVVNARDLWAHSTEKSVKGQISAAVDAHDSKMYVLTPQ
DNA polymerase eta (Homo sapiens), sequence (Q9Y253 whole entry, looked up): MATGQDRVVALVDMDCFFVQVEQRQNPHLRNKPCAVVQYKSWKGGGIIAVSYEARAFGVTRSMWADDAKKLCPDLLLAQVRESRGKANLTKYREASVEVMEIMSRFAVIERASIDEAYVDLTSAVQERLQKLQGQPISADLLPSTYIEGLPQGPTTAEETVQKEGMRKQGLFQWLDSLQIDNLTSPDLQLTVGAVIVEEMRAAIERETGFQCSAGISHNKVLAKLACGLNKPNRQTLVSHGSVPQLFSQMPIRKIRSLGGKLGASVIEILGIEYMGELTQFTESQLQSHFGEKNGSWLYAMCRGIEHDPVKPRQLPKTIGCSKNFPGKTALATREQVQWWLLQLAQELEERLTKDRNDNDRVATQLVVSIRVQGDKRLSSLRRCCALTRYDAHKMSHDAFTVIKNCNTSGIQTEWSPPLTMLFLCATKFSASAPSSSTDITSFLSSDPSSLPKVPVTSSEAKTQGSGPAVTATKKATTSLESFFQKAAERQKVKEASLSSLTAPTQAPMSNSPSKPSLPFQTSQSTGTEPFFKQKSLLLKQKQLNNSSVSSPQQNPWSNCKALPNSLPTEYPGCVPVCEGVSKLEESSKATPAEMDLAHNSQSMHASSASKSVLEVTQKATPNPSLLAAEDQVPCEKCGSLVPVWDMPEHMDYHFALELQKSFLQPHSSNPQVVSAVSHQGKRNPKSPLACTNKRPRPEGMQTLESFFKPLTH

As for `CCCCCCN(CCCCCC)C(=O)Cc1c(-c2ccc(F)cc2)[nH]c2ccccc12`, the outcome in experiment [1], in experiment [2] and in experiment [3] was inactive. The Potency result in [4] is “inactive”.

`C[C@@H]1COC(Nc2ccc3ncnc(Nc4ccc(OCc5nccs5)c(Cl)c4)c3c2)=N1`: the Potency in experiment [4] was 1.53 µM (active); in [5], 1.22 µM (active); in experiment [6] it was 31.6 µM (active).

Consider `COCCOc1ccc2c(c1)ncn2-c1ccc2cccc(N3CCC(N)CC3)c2n1`, for which, in experiment [4], the Potency was 24.3 µM (active). Also, the Potency entry in experiment [5] is “inactive”.

Consider `O=C(Nc1cccc(Br)c1)c1cccc(S(=O)(=O)N2CCCCCC2)c1`, for which the Potency is 24.3 µM (active) in experiment [4], 15.3 µM (active) in [5] and 31.6 µM (active) in [7].

As to `C[C@@H]1C[C@@H]2O[C@H]2/C=C\C=C\C(=O)Cc2c(Cl)c(O)cc(O)c2C(=O)O1`, the Potency was 26.9 µM (active) in [8] and 6.31 µM (active) in experiment [4].

For the compound `COC1CCC(OC2CC(C3(C)CCC4(CC(O)C(C)C(C(C)/C=C(\C)C(=O)C(C)CC(C)C(=O)O)O4)O3)OC3(OC(C4OC(O)(CO)C(C)CC4C)CC3C)C2C)OC1C` (configuration not stated), in experiment [9], the Potency result was “inactive”.

Turning to `NC(=O)N1CCC(CC(=O)N2CCC([C@H]3c4ncc(Br)cc4CCc4cc(Cl)cc(Br)c43)CC2)CC1`, the Potency result in [4] is “inactive”. Moreover, in experiment [5], the Potency was 12.2 µM (active). Further, the activity change, negative = inhibition in experiment [7] is -87.3%.

Turning to `c1cc(N[C@@H]2CCNC2)nc(-c2cnc3ccc(-c4cn[nH]c4)cn23)c1`, the results for the Potency in [4] and in experiment [6] were 10.9 µM (active) and 31.6 µM (active), respectively. The Potency entry in [5] is “inactive”.

As to `CCOC(=O)C1=C(C)NC(=S)NC1c1cccc(O)c1` (configuration not stated), the Potency in experiment [4] was 0.344 µM (active). In addition, the Potency entry in experiment [6] was “inactive”. In experiment [7], the activity change, negative = inhibition is -13.9%.

With `c1ccc2c(Cc3c[nH]c4ccccc34)c[nH]c2c1`, the Potency in [4] was 4.32 µM (active); in [5] it was 13.7 µM (active). Moreover, in experiment [6], the Potency entry is “inactive”.

As to `CCOC(=O)N[C@@H]1CC[C@@H]2[C@@H](C1)C[C@H]1C(=O)O[C@H](C)[C@H]1[C@@H]2C=Cc1ccc(-c2cccc(F)c2)cn1`, in experiment [9], the Potency was 5.44 µM (active).

`CC(C)CNc1ccnc(NCc2csc(-c3ccccc3)n2)n1`: the Potency in [4] is 13.7 µM (active); in experiment [5], 15.3 µM (active); in experiment [6], 22.4 µM (active).

As for `COc1c(O)c2c(=O)cc(OC)c3c4c(OC)cc(=O)c5c(O)c(OC)c6c(c(c1C[C@@](C)(O)[C@H]6C(C)=O)c23)c54`, in experiment [9], the Potency entry was “inactive”.

On to `C[C@@H](NC(=O)c1ncnc(N)c1Cl)c1ncc(C(=O)Nc2cc(C(F)(F)F)c(Cl)cn2)s1`, for which the Potency in [4] is 24.3 µM (active). For the same compound, the Potency result in [6] was “inactive”. In addition, in experiment [7], the activity change, negative = inhibition is -12.7%.

For the compound `CCC1(O)C(=O)OCc2c1cc1n(c2=O)Cc2cc3cc(O)ccc3nc2-1` (configuration not stated), the Potency in experiment [9] is 0.1 µM (active).

As to `COc1ccc(C=Cc2cc(OC)c(OC)c(OC)c2)cc1NC(=O)[C@H](N)CO`, in experiment [4], the Potency is 0.0022 µM (active). Further, in experiment [5], the Potency entry was “inactive”. Also, the activity change, negative = inhibition in experiment [7] is -66.1%.

As to `Cc1ccc(NC(=O)c2cccc(N(C)C)c2)cc1NC(=O)c1ccc(O)cc1`, in experiment [4], the Potency is 12.2 µM (active). Also, the Potency result in experiment [6] and in [7] was “inactive” throughout.

For `CNC(=O)c1ccc(Nc2cc(Nc3ccccc3S(=O)(=O)C(C)C)c3cc[nH]c3n2)nc1`, the values for the Potency in [4] and in [5] were 8.63 µM (active) and 27.3 µM (active), respectively.

Regarding `CC1=C(CC(=O)O)c2cc(F)ccc2C1=Cc1ccc(S(C)=O)cc1` (configuration not stated), the Potency in [4] is 38.5 µM (active). Besides, the Potency result in experiment [6] was “inactive”. The activity change, negative = inhibition in [7] was -11.8%.

Regarding `CS(=O)(=O)N1CCc2c(-c3cnc(N)nc3)nc(N3CCOCC3)nc21`, the Potency in experiment [4] was 0.273 µM (active); in [6], 3.55 µM (active). The Potency result in [5] was “inactive”.

Regarding `Nc1nc(N)c2nc(-c3cccc(O)c3)c(-c3cccc(O)c3)nc2n1`, in experiment [4], the Potency is 8.63 µM (active). Further, in experiment [6], the Potency result was “inactive”. Further, in experiment [7], the activity change, negative = inhibition was -9.58%.

With `NC(=O)Nc1cc(-c2ccc(CN3CCOCC3)cc2)sc1C(N)=O`, the Potency in experiment [4] is 7.69 µM (active). Further, the Potency entry in experiment [5] and in [6] was “inactive” throughout. The activity change, negative = inhibition in [7] is -10.1%.
